Each structure is given as a SMILES string. “And” between values parts separate entries of the source, which are not always exact repeats. Identical values can stand only once. Results filed as inconclusive are left out. The source made the active and inactive calls. Unless noted, calls come from the whole dose curve; as a rule, active = well fitted curve in the direction sought with a large enough effect in the repeat runs; inconclusive = weak or mixed curves; inactive = no such curve, though single readings can be large; an effect the other way counts as inactive or inconclusive.

This note sets out measurements from PubChem BioAssay (Tox21).

Assay [1] in a line: qHTS assay for small molecule agonists of the p53 signaling pathway (AID 651631; calls by dose curve; note: nearly all actives have a fitted effect of over 15% in size). The method in brief:
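HCT-116 cells carrying a beta-lactamase reporter under p53 response elements were dosed with compound for 16 h at 37 °C. LiveBLAzer B/G FRET substrate was then added for 2 h at room temperature, and fluorescence intensity was read to detect pathway agonism.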
In general terms: qHTS replaces the single test concentration by a dilution series.

Assay [2] is described as follows: qHTS assay for small molecules that induce genotoxicity in human embryonic kidney cells expressing luciferase-tagged ATAD5 (AID 651632). Note: nearly all actives have a fitted effect of over 15% in size. The method in brief:
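A rise in luciferase signal from ATAD5-tagged HEK293T cells marks genetic stress. Cells were exposed to compounds for 16 hr at 37C, 5% CO2, then luciferase was quantified after a 30 min room-temperature incubation with Amplite.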

The nature of assay [3]: qHTS assay for small molecule agonists of the p53 signaling pathway - cell viability (AID 651633; calls by dose curve;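 note: p53RE-bla HCT reporter cells with a stable beta-lactamase p53 reporter; nearly all actives have a fitted effect of over 30% in size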). The method in brief: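 p53RE-bla cells, seeded at 4,000 per well and rested 5 h at 37 C/5% CO2, received compounds in DMSO for 16 h at 37 C. CellTiter-Glo was then added, and luminescence was read after 30 min at room temperature to gauge cytotoxicity.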
A short description of assay [4]: qHTS assay for small molecule disruptors of the mitochondrial membrane potential - cell viability (AID 720634; calls by dose curve;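 note: human HepG2 liver cancer cells; nearly all actives have a fitted effect of over 20% in size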). The essentials: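 Cytotoxicity was quantified from ATP content by CellTiter-Glo luminescence in the same wells as the MMP dye read-out. HepG2 (2,000 cells/well) were plated overnight and exposed to compounds for 1 hr at 37 C.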
The nature of assay [5]: qHTS assay for small molecule disruptors of the mitochondrial membrane potential (AID 720635). Note: potency is the fitted concentration of half-maximal effect. The method in brief: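 HepG2 cells (2,000/well) attached overnight at 37C, then took compound for 1 hr at 37C, 5% CO2. Mito-MPS dye was added for 30 min; fluorescence was read at 490/535 nm (monomers) and 540/590 nm (aggregates).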
The nature of assay [6]: qHTS assay to test for compound auto fluorescence at 590 nm (red) in HepG2 cells (AID 720674). The essentials: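 Intrinsic compound fluorescence in the red window (Ex/Em 540/590 nm) is measured in attached HepG2 cells exposed for 1 hr, DMSO vehicle as baseline, benchmarked to Rose Bengal sodium.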
A short description of assay [7]: qHTS assay to test for compound auto fluorescence at 535 nm (green) in HepG2 cells (AID 720675).
Assay [8] is described as follows: qHTS assay to test for compound auto fluorescence at 460 nm (blue) in HEK293 cells (AID 720678). The method in brief: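 Cells were seeded and left to adhere for 4-5 hr at 37C. Compounds were then pin-transferred. After an overnight incubation at 37C under 5% CO2, intrinsic fluorescence at 405/460 nm was measured and referenced to triamterene.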
The nature of assay [9]: qHTS assay to test for compound auto fluorescence at 590 nm (red) in HEK293 cells (AID 720679). The essentials: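 Each well held 2,000 HEK293 cells in medium containing 10% dialyzed FBS. Following 4-5 hr attachment at 37C, 23 nL test compound or DMSO was added; plates sat overnight, and red fluorescence (540/590nm) was recorded.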
Assay [10] in a line: qHTS assay to test for compound auto fluorescence at 535 nm (green) in HEK293 cells (AID 720680).
Assay [11] can be described thus: qHTS assay to test for compound auto fluorescence at 535 nm (green) in HEK293 cell free culture (AID 720682). The essentials: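 Green-label autofluorescence (485 nm excitation, 535 nm emission) measured on compound added to cell-free culture medium (DMEM, 10% FBS). Output is expressed relative to fluorescein.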
Assay [12] is described as follows: qHTS assay to test for compound auto fluorescence at 590 nm (red) in HEK293 cell free culture (AID 720683). The method in brief:
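Tox21 10K library compounds were pinned into cell-free DMEM with 10% FBS and fluorescence was read at excitation 540 nm. Activity is expressed as Rose Bengal sodium equivalency.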

The nature of assay [13]: qHTS assay to test for compound auto fluorescence at 590 nm (red) in HepG2 cell free culture (AID 720684). The method in brief: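 Readout: intrinsic compound fluorescence at 590 nm emission after 540 nm excitation, scaled to Rose Bengal sodium. Matrix was cell-free MEM with 10% FBS; DMSO vehicle wells served as control.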
A short description of assay [14]: qHTS assay to test for compound auto fluorescence at 535 nm (green) in HepG2 cell free culture (AID 720686).
Assay [15] can be described thus: qHTS assay to test for compound auto fluorescence at 460 nm (blue) in HepG2 cells (AID 720687). The essentials: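 Cells (2,000/well in MEM with 10% FBS) attached overnight at 37 C, then were exposed to compound or DMSO for 1 hr at 37 C, 5% CO2. Fluorescence read at Ex/Em 405/460 nm, expressed as triamterene-equivalent signal.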
The target of assay [16] is Glucocorticoid receptor (Homo sapiens) (UniProt P04150). As to the kind of experiment: qHTS assay to identify small molecule agonists of the glucocorticoid receptor (GR) signaling pathway (AID 720691; active = well fitted activation curve with a large enough effect in the signal ratio in the repeat runs, not every such curve was filed as active; the % refers to the signal ratio). The note with it: GR-bla HeLa, beta-lactamase reporter ratio, 18 h; activation: at 62.4 µM (top of the series). The method in brief:
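Agonist-mode qHTS in HeLa cells stably expressing a glucocorticoid-response-element beta-lactamase reporter. Fluorescence intensity read with FRET substrate (2 h, room temperature) after 18 h compound treatment at 37 C.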

For assay [17] the target is unchanged. As to the kind of experiment: qHTS assay to identify small molecule antagonists of the glucocorticoid receptor (GR) signaling pathway (AID 720692; active = well fitted inhibition curve with a large enough effect in the signal ratio in the repeat runs, not every such curve was filed as active; the % refers to the signal ratio; note: potency is the fitted concentration of half-maximal effect). The essentials: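 Inhibition of dexamethasone-driven (5 nM final) beta-lactamase expression was measured in GRE-reporter HeLa cells over 18 h at 37C. Fluorescence was read after 2 h with the B/G FRET substrate at room temperature.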

A short description of assay [18]: qHTS assay for small molecules that induce genotoxicity in human embryonic kidney cells expressing luciferase-tagged ATAD5 - cell viability (AID 651634; calls by dose curve; note: nearly all actives have a fitted effect of over 25% in size). The essentials: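 Cytotoxicity counter-readout: after 15.5 hr compound treatment at 37C, live-cell protease activity in ATAD5-luciferase HEK293T cells measured by CellTiter-Fluor fluorescence, 30 min development at 37C.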

Assay [19] is described as follows: qHTS assay to test for compound auto fluorescence at 460 nm (blue) in HepG2 cell free culture (AID 720685). The method in brief:
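Cell-free plates of MEM plus 10% FBS received 23 nL compound or DMSO vehicle; blue-channel (405/460 nm) intensity scored against triamterene as reference fluorophore.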

A short description of assay [20]: qHTS assay to test for compound auto fluorescence at 460 nm (blue) in HEK293 cell free culture (AID 720681). The method in brief: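 Test compounds were pinned into cell-free culture medium (DMEM with 10% FBS) and fluorescence was read directly at Ex/Em 405/460 nm. Signals were expressed as fluorescence equivalents of triamterene, with DMSO vehicle as control.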

Glucocorticoid receptor (Homo sapiens), sequence (P04150 whole entry, looked up): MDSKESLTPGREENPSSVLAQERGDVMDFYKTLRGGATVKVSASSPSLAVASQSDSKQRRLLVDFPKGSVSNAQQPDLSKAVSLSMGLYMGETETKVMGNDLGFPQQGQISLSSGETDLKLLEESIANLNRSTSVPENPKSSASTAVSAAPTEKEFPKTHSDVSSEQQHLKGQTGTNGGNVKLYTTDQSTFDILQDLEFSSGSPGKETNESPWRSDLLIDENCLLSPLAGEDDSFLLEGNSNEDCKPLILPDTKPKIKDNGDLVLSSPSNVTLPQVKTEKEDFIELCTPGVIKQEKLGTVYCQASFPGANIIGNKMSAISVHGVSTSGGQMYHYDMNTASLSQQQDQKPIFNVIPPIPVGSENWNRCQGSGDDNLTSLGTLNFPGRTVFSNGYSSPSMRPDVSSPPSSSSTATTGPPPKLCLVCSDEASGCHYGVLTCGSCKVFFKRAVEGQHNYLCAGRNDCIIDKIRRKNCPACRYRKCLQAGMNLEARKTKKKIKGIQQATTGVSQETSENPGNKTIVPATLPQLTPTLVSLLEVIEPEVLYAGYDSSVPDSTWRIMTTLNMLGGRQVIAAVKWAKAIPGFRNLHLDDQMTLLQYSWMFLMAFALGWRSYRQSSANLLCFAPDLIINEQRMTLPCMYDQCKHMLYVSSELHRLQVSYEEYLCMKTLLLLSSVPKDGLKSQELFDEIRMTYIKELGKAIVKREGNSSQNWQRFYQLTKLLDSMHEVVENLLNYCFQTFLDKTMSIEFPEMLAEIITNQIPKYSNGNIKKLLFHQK

With `O=C(O)c1ccc(C(=O)O)cc1`, the Potency entry in [1], in assay [3], in assay [4], in assay [5], in assay [16] and in assay [17] was “inactive” each time. The compound was called inactive in assay [2], in assay [6], in assay [7], in assay [8], in assay [9] and in assay [10]. In addition, the outcome in [11], in assay [12], in assay [13], in assay [14] and in assay [15] was inactive.
As for `O=C(O)c1cc(=O)c2c(OCC(O)COc3cccc4oc(C(=O)O)cc(=O)c34)cccc2o1`, the Potency result in assay [1], in [3], in [18], in assay [4] and in assay [5] was “inactive” in each case. Further, the result in assay [2], in assay [7], in assay [8], in [9], in [11] and in assay [12] was inactive. Moreover, the call in [13], in assay [19], in [14] and in assay [15] was inactive.
As to `O=P(OC(CCl)CCl)(OC(CCl)CCl)OC(CCl)CCl`, the Potency result in [1], in [3], in assay [18], in assay [4] and in assay [16] was “inactive” throughout. In addition, the call in assay [2], in assay [6], in assay [7], in assay [8], in assay [9] and in [10] was inactive. Besides, the result in [20], in [11], in assay [12], in assay [13], in assay [19] and in assay [14] was inactive. In addition, in [15], the compound was classed as inactive. The Potency in assay [5] was 61.1 µM (active); in assay [17], 21.8 µM (active) and 30.9 µM (active).
On to `Cc1ccc(S(N)(=O)=O)cc1`, for which the Potency result in [1], in assay [3], in [18], in [4], in assay [5] and in assay [16] was “inactive” throughout. The Potency entry in assay [17] is “inactive”. Besides, the result in assay [2], in assay [6], in assay [7], in assay [8], in assay [9] and in [20] was inactive. The compound was called inactive in assay [11], in [13], in assay [14] and in assay [15].
In the case of `c1c[nH]cn1`, the Potency result in [1], in assay [3], in assay [4], in assay [5], in assay [16] and in assay [17] was “inactive” throughout. The compound was called inactive in assay [2], in assay [6], in [7], in assay [8], in [9] and in assay [20]. The compound was classed as inactive in [11], in assay [13], in assay [14] and in [15].
In the case of `Cc1cnc(C(=O)NCCc2ccc(S(=O)(=O)NC(=O)NC3CCCCC3)cc2)cn1`, the Potency entry in assay [1], in assay [3], in assay [18], in assay [4], in assay [16] and in assay [17] was “inactive” in each case. The compound was called inactive in [2], in assay [7], in assay [8], in assay [9], in assay [10] and in assay [11]. Moreover, the outcome in assay [13], in [19], in assay [14] and in [15] was inactive.
For `CC(=O)c1ccccc1`, the Potency entry in [1], in assay [3], in assay [18], in assay [4] and in [5] was “inactive” throughout. Besides, the outcome in assay [2], in assay [7], in assay [8], in assay [9], in assay [20] and in [11] was inactive. For the same compound, the result in assay [12], in assay [13], in [14] and in [15] was inactive.
As for `O=C(OCCOCCOC(=O)c1ccccc1)c1ccccc1`, the Potency entry in assay [1], in [3], in assay [18], in assay [4], in [5] and in assay [16] was “inactive” each time. Also, the Potency result in assay [17] is “inactive”. Further, the call in assay [2], in assay [7], in assay [8], in [9], in assay [10] and in [20] was inactive. Moreover, the compound was classed as inactive in [11], in [13], in [19], in [14] and in [15].
